# Several values for one entry are separate records, joined by “and”; a condition that tells them apart may be missing. Equal values may be shown once. Where a structure was tested more than once in an assay, its records may differ in their call. Activity calls are given as the source filed them. Where a call stands in place of a potency, no number is given. Unless noted, the call rests on the fitted dose curve; in most records, active means well fitted curve in the direction sought with a large enough effect in the repeat runs; inconclusive means weak or mixed curves; inactive means no such curve, though single readings can be large; an effect the other way counts as inactive or inconclusive.
# Experiments:
# [1] = qHTS assay for small molecule agonists of the p53 signaling pathway (AID 651631; calls by dose curve; further: nearly all actives have a fitted effect of over 15% in size; further: potency means the concentration at half of the fitted maximal effect)
# In short: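 p53RE-bla HCT-116 cells; compounds 16 h, 37 °C; LiveBLAzer B/G FRET substrate 2 h RT; fluorescence intensity read-out, qHTS format.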
# [2] = qHTS assay for small molecules that induce genotoxicity in human embryonic kidney cells expressing luciferase-tagged ATAD5 (AID 651632); further: nearly all actives have a fitted effect of over 15% in size; further: potency means the concentration at half of the fitted maximal effect
# In short: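 HEK293T cells carrying a luciferase reporter tagged to ATAD5 were exposed to compound or DMSO vehicle for 16 hr at 37C, 5% CO2. Amplite was added, and after 30 min at room temperature luciferase activity was read as a marker of ATAD5 induction.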
# [3] = qHTS assay for small molecule agonists of the p53 signaling pathway - cell viability (AID 651633; calls by dose curve; further: nearly all actives have a fitted effect of over 30% in size; further: potency means the concentration at half of the fitted maximal effect)
# In short: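 p53RE-bla cells were treated with compound for 16 hours at 37 C. Cytotoxicity was then measured as CellTiter-Glo luminescence after 30 min at room temperature.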
# [4] = qHTS assay for small molecules that induce genotoxicity in human embryonic kidney cells expressing luciferase-tagged ATAD5 - cell viability (AID 651634; calls by dose curve; further: nearly all actives have a fitted effect of over 25% in size)
# In short: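 HEK293T cells expressing luciferase-tagged ATAD5 were exposed to compound or DMSO for 15.5 hr at 37C, 5% CO2. Viability was then read as live-cell protease activity by CellTiter-Fluor fluorescence after 30 min at 37C.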
# [5] = qHTS assay for small molecule disruptors of the mitochondrial membrane potential - cell viability (AID 720634; calls by dose curve;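 further: human HepG2 liver cancer cells; nearly all actives have a fitted effect of over 20% in size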)
# In short: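 HepG2 cells seeded overnight at 37 C, then exposed to compound or DMSO for 1 hr at 37 C, 5% CO2. m-MPI dye added, then CellTiter-Glo for 30 min at room temperature; viability read as ATP luminescence.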
# [6] = qHTS assay for small molecule disruptors of the mitochondrial membrane potential (AID 720635); further: potency means the concentration at half of the fitted maximal effect
# In short: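 HepG2 cells exposed to compound 1 hr at 37C, then Mito-MPS dye 30 min. Ratio read of aggregate (540/590 nm) versus monomer (490/535 nm) fluorescence.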
# [7] = qHTS assay to test for compound auto fluorescence at 590 nm (red) in HepG2 cells (AID 720674)
# In short: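 HepG2 cells, 2,000 per well in MEM with 10% FBS, attached overnight at 37 C, then got 23 nL compound or DMSO. After 1 hr at 37 C, 5% CO2, red fluorescence was read at 540/590 nm against Rose Bengal sodium as reference.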
# [8] = qHTS assay to test for compound auto fluorescence at 535 nm (green) in HepG2 cells (AID 720675)
# [9] = qHTS assay to test for compound auto fluorescence at 460 nm (blue) in HEK293 cells (AID 720678)
# In short: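 After cell attachment (4-5 hr, 37C), compounds were pinned onto HEK293 monolayers in 10% dialyzed FBS medium. The blue channel (405/460 nm) was read following overnight culture. Equivalency was calculated against triamterene.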
# [10] = qHTS assay to test for compound auto fluorescence at 535 nm (green) in HEK293 cells (AID 720680)
# [11] = qHTS assay to test for compound auto fluorescence at 460 nm (blue) in HEK293 cell free culture (AID 720681)
# In short: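 Compounds were added to cell-free DMEM with 10% FBS and fluorescence read directly. The blue channel used 405 nm excitation and 460 nm emission, with triamterene as the reference fluorophore.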
# [12] = qHTS assay to test for compound auto fluorescence at 535 nm (green) in HEK293 cell free culture (AID 720682)
# In short: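 Cell-free medium (DMEM, 10% FBS) receives compound or DMSO by pintool. Plate read directly at Ex 485/Em 535 nm. Signal converted to fluorescein equivalency.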
# [13] = qHTS assay to test for compound auto fluorescence at 590 nm (red) in HEK293 cell free culture (AID 720683)
# In short: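 Cell-free wells of DMEM with 10% FBS received compound, and intrinsic fluorescence was read at excitation/emission 540/590 nm. Values expressed as equivalence to Rose Bengal sodium.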
# [14] = qHTS assay to test for compound auto fluorescence at 590 nm (red) in HepG2 cell free culture (AID 720684)
# In short: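 Compound was pinned into wells holding MEM with 10% FBS and no cells, and red fluorescence was read at Ex/Em 540/590 nm. Signal is expressed as auto fluorescence equivalency relative to Rose Bengal sodium.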
# [15] = qHTS assay to test for compound auto fluorescence at 460 nm (blue) in HepG2 cell free culture (AID 720685)
# In short: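 Compound (23 nL) or DMSO pinned into cell-free MEM with 10% FBS; blue fluorescence read at 405/460 nm excitation/emission, expressed as auto-fluorescence equivalency to triamterene.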
# [16] = qHTS assay to test for compound auto fluorescence at 535 nm (green) in HepG2 cell free culture (AID 720686)
# [17] = target: Glucocorticoid receptor (Homo sapiens) (UniProt P04150); experiment: qHTS assay to identify small molecule agonists of the glucocorticoid receptor (GR) signaling pathway (AID 720691; active means well fitted activation curve with a large enough effect in the signal ratio in the repeat runs, not every such curve was filed as active; inconclusive means weak or mixed curves, or effect the other way; inactive means no such curve, though single readings can be large or run the other way; the % refers to the signal ratio); conditions: GR-bla HeLa, beta-lactamase reporter ratio, 18 h
# In short: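 GR-bla HeLa cells (beta-lactamase reporter under glucocorticoid response element) were plated 4 h at 37 C/5% CO2, given compounds in DMSO, and incubated 18 h at 37 C. LiveBLAzer B/G FRET substrate was added for 2 h at room temperature, then fluorescence intensity read.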
# [18] = target: Glucocorticoid receptor (Homo sapiens) (UniProt P04150); experiment: qHTS assay to identify small molecule antagonists of the glucocorticoid receptor (GR) signaling pathway (AID 720692; active means well fitted inhibition curve with a large enough effect in the signal ratio in the repeat runs, not every such curve was filed as active; inconclusive means weak or mixed curves, or effect the other way; inactive means no such curve, though single readings can be large or run the other way; the % refers to the signal ratio; further: potency means the concentration at half of the fitted maximal effect)
# In short: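 GR-bla HeLa cells (beta-lactamase reporter under glucocorticoid response element) were pre-plated 4 h at 37 C, treated with compounds plus 5 nM dexamethasone (final) for 18 h, then read by LiveBLAzer B/G FRET fluorescence after 2 h.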
# [19] = qHTS assay to test for compound auto fluorescence at 460 nm (blue) in HepG2 cells (AID 720687)
# In short: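 HepG2 cells in MEM with 10% FBS, attached overnight at 37 C, were exposed to compound or DMSO for 1 hr at 37 C, 5% CO2. Blue fluorescence was read at 405/460 nm, with triamterene as reference fluorophore.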
# [20] = qHTS assay to test for compound auto fluorescence at 590 nm (red) in HEK293 cells (AID 720679)
# In short: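 Plates of HEK293 cells (10% dialyzed FBS) are treated with 23 nL compound or DMSO vehicle after a 4-5 hr attachment period, incubated overnight at 37C, and read for red fluorescence at 540/590nm.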
# [21] = activation: at 62.4 µM (top of the series) unless noted
# Sequence of Glucocorticoid receptor (Homo sapiens) (P04150 whole entry, looked up): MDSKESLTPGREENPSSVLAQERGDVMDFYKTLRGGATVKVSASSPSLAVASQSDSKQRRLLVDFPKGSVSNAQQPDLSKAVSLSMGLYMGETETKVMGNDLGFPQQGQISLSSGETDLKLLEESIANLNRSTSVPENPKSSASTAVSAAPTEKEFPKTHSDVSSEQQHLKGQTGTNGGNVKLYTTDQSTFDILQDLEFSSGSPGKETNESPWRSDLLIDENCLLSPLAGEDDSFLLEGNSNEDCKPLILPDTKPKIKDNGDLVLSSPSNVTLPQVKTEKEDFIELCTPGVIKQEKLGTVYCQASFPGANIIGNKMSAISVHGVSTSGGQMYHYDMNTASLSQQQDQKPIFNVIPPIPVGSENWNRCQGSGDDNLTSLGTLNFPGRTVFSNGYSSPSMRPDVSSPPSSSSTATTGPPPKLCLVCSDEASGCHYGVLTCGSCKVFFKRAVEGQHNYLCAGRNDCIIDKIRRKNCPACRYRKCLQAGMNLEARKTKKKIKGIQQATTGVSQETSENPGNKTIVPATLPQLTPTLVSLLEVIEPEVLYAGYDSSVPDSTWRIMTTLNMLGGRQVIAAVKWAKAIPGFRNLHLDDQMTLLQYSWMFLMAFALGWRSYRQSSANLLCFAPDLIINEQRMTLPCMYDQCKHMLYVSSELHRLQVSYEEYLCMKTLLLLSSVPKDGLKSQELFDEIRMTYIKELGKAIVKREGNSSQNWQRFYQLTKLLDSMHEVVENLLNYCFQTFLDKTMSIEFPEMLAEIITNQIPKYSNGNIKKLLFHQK
smiles,measurement,setting,value
NCc1cccc(CN)c1,Potency,[1],inactive
same,Potency,[2],inactive
same,Potency,[3],inactive
same,Potency,[4],inactive
same,Potency,[5],inactive
same,Potency,[6],inactive
same,outcome,[7],inactive
same,outcome,[8],inactive
same,Potency,[9],inactive
same,outcome,[10],inactive
same,Potency,[11],inactive
same,outcome,[12],inactive
same,outcome,[13],inactive
same,outcome,[14],inactive
same,Potency,[15],inactive
same,outcome,[16],inactive
same,Potency,[17]; [21],inactive
same,Potency,[18],inactive
COC(=O)c1ccccc1O,Potency,[1],inactive
same,Potency,[2],inactive
same,Potency,[4],inactive
same,Potency,[5],inactive
same,Potency,[6],inactive
same,outcome,[7],inactive
same,outcome,[8],inactive
same,Potency,[9],inactive
same,outcome,[10],inactive
same,Potency,[11],inactive
same,outcome,[12],inactive
same,outcome,[13],inactive
same,outcome,[14],inactive
same,Potency,[15],inactive
same,outcome,[16],inactive
same,outcome,[19],inactive
CC1=C(CC(=O)O)c2cc(F)ccc2/C1=C\c1ccc(S(C)=O)cc1 (stereo not drawn),Potency,[1],inactive
same,Potency,[2],inactive
same,Potency,[3],inactive
same,Potency,[4],inactive
same,Potency,[5],inactive
same,outcome,[7],inactive
same,outcome,[8],inactive
same,Potency,[9],inactive
same,outcome,[20],inactive
same,outcome,[10],inactive
same,Potency,[11],inactive
same,outcome,[12],inactive
same,outcome,[13],inactive
same,outcome,[14],inactive
same,Potency,[15],inactive
same,outcome,[16],inactive
same,outcome,[19],inactive
same,Potency,[17]; [21],inactive
same,Potency,[18],inactive
O=[N+]([O-])c1cccc(Cl)c1,Potency,[1],inactive
same,Potency,[2],inactive
same,Potency,[3],inactive
same,Potency,[4],inactive
same,Potency,[5],inactive
same,Potency,[6],inactive
same,outcome,[7],inactive
same,outcome,[8],inactive
same,Potency,[9],inactive
same,outcome,[20],inactive
same,outcome,[10],inactive
same,Potency,[11],inactive
same,outcome,[12],inactive
same,outcome,[13],inactive
same,outcome,[14],inactive
same,Potency,[15],inactive
same,outcome,[16],inactive
COC(=O)Nc1nc2ccc(Sc3ccccc3)cc2[nH]1,Potency,[1],114 nM (active) and 68.6 nM (active)
same,Potency,[2],4.03 µM (active) and 12.2 µM (active)
same,Potency,[3],inactive
same,Potency,[4],inactive
same,Potency,[5],inactive
same,Potency,[6],4.33 µM (active)
same,outcome,[7],inactive
same,outcome,[8],inactive
same,Potency,[9],inactive
same,outcome,[20],inactive
same,outcome,[10],inactive
same,Potency,[11],inactive
same,outcome,[12],inactive
same,outcome,[13],inactive
same,outcome,[14],inactive
same,Potency,[15],inactive
same,outcome,[16],inactive
same,outcome,[19],inactive
same,activation,[17]; [21],2.86% [inconclusive] [at 29.2 µM] (active)
same,activation,[17]; at 62.4 µM (top of the series),2.36% (inactive)
CCOC(=O)/C=C\C(=O)OCC,Potency,[1],inactive
same,Potency,[2],inactive
same,Potency,[4],inactive
same,Potency,[5],inactive
same,Potency,[6],inactive
same,outcome,[7],inactive
same,outcome,[8],inactive
same,Potency,[9],inactive
same,outcome,[20],inactive
same,outcome,[10],inactive
same,Potency,[11],inactive
same,outcome,[12],inactive
same,outcome,[13],inactive
same,outcome,[14],inactive
same,Potency,[15],inactive
same,outcome,[16],inactive
same,Potency,[17]; [21],inactive
same,Potency,[18],inactive
C=C(C)C(=O)OCCCCCC,Potency,[1],inactive
same,Potency,[2],inactive
same,Potency,[4],inactive
same,Potency,[5],inactive
same,outcome,[7],inactive
same,outcome,[8],inactive
same,Potency,[9],inactive
same,outcome,[20],inactive
same,outcome,[10],inactive
same,Potency,[11],inactive
same,outcome,[12],inactive
same,outcome,[13],inactive
same,outcome,[14],inactive
same,Potency,[15],inactive
same,outcome,[16],inactive
same,outcome,[19],inactive
same,Potency,[17]; [21],inactive
same,Potency,[18],inactive
Cn1c([N+](=O)[O-])cnc1COC(N)=O,Potency,[1],inactive
same,Potency,[2],inactive
same,Potency,[4],inactive
same,Potency,[5],inactive
same,Potency,[6],inactive
same,outcome,[8],inactive
same,Potency,[9],inactive
same,outcome,[20],inactive
same,outcome,[10],inactive
same,Potency,[11],inactive
same,outcome,[12],inactive
same,outcome,[13],inactive
same,outcome,[14],inactive
same,Potency,[15],inactive
same,outcome,[16],inactive
same,outcome,[19],inactive
same,Potency,[17]; [21],inactive
same,Potency,[18],inactive
CCCCCCOC(C)=O,Potency,[1],inactive
same,Potency,[2],inactive
same,Potency,[3],inactive
same,Potency,[4],inactive
same,Potency,[5],inactive
same,outcome,[8],inactive
same,Potency,[9],inactive
same,outcome,[20],inactive
same,outcome,[10],inactive
same,Potency,[11],inactive
same,outcome,[12],inactive
same,outcome,[13],inactive
same,outcome,[14],inactive
same,Potency,[15],inactive
same,outcome,[16],inactive
same,outcome,[19],inactive
same,Potency,[17]; [21],inactive
same,Potency,[18],inactive
O=[N+]([O-])C(CO)(CO)CO,Potency,[1],inactive
same,Potency,[2],inactive
same,Potency,[3],inactive
same,Potency,[4],inactive
same,outcome,[7],inactive
same,outcome,[8],inactive
same,Potency,[9],inactive
same,outcome,[20],inactive
same,outcome,[10],inactive
same,Potency,[11],inactive
same,outcome,[12],inactive
same,outcome,[13],inactive
same,outcome,[14],inactive
same,Potency,[15],inactive
same,outcome,[16],inactive
same,outcome,[19],inactive
Oc1c(Cl)cc(Cl)c(Cl)c1Cl,Potency,[1],16.9 µM (active)
same,Potency,[2],inactive
same,Potency,[3],inactive and 61.1 µM (active)
same,outcome,[7],inactive
same,outcome,[8],inactive
same,Potency,[9],inactive
same,outcome,[10],inactive
same,Potency,[11],inactive
same,outcome,[12],inactive
same,outcome,[13],inactive
same,outcome,[14],inactive
same,Potency,[15],inactive
same,outcome,[16],inactive
same,outcome,[19],inactive
same,Potency,[17]; [21],inactive
same,Potency,[18],49 µM (active)
OC[C@@H](O)[C@@H](O)[C@H](O)[C@@H](O)CO,Potency,[1],inactive
same,Potency,[2],inactive
same,Potency,[4],inactive
same,Potency,[5],inactive
same,Potency,[6],inactive
same,outcome,[7],inactive
same,outcome,[8],inactive
same,Potency,[9],inactive
same,outcome,[20],inactive
same,outcome,[10],inactive
same,Potency,[11],inactive
same,outcome,[12],inactive
same,outcome,[13],inactive
same,outcome,[14],inactive
same,Potency,[15],inactive
same,outcome,[16],inactive
S=c1nc[nH]c2nc[nH]c12,Potency,[1],8.41 µM (active) and 5.31 µM (active)
same,Potency,[2],inactive
same,Potency,[3],1.88 µM (active) and 1.19 µM (active)
same,Potency,[4],inactive
same,Potency,[5],inactive
same,Potency,[6],inactive
same,outcome,[8],inactive
same,Potency,[9],inactive
same,outcome,[20],inactive
same,outcome,[10],inactive
same,Potency,[11],inactive
same,outcome,[12],inactive
same,outcome,[13],inactive
same,outcome,[14],inactive
same,Potency,[15],inactive
same,outcome,[16],inactive
same,outcome,[19],inactive
CC#C[C@]1(O)CC[C@H]2[C@@H]3CCC4=CC(=O)CCC4=C3[C@@H](c3ccc(N(C)C)cc3)C[C@@]21C,Potency,[1],21.1 µM (active) and 61.1 µM (active)
same,Potency,[2],inactive
same,Potency,[3],9.44 µM (active)
same,Potency,[5],inactive
same,outcome,[7],inactive
same,outcome,[8],inactive
same,Potency,[9],inactive
same,outcome,[10],inactive
same,Potency,[11],inactive
same,outcome,[12],inactive
same,outcome,[13],inactive
same,outcome,[14],inactive
same,Potency,[15],inactive
same,outcome,[16],inactive
same,outcome,[19],inactive
same,Potency,[17]; [21],inactive
